Assay outcomes deposited in PubChem by The Scripps Research Institute Molecular Screening Center.
Compounds with a hit are over-represented: about 0.84% of the library has one in this group of screens.
SRC3 TRFRET art – flags TR-FRET format artefacts in PPARgamma SRC-3 recruitment agonist screen; TR-FRET artefact counter-screen, PPARgamma/SRC-3 format; hits give high values; TR-FRET ratio at 8 µM; actives 0.39% (n = 99,000); AID 1048
PPARg SRC-1 ag – promotes SRC-1 coactivator recruitment by human PPARgamma | P37231 | PPARgamma-SRC-1 coactivator recruitment biochemical assay | activation, % at 8 µM | actives 0.41% (n = 200,000); in the data active = activation above about 19%
Target sequence (P37231 whole entry, looked up): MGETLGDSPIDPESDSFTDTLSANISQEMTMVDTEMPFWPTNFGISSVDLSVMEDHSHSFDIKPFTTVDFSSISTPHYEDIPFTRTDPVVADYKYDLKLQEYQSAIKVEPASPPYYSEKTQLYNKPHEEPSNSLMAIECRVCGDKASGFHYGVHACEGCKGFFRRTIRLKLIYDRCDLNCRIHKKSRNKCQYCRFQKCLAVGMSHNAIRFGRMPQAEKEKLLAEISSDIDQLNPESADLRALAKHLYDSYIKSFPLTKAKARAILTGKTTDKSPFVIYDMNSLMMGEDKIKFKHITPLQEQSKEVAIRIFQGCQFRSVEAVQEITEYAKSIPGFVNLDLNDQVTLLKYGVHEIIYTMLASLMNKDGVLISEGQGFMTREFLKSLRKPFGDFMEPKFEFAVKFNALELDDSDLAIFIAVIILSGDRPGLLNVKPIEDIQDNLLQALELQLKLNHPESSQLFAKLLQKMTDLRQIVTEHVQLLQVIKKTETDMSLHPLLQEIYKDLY
PPARg SRC2 recr – promotes SRC-2 coactivator recruitment by human PPARgamma; activation, % at 8 µM; AID 1032; actives 0.34% (n = 200,000); PPARgamma LBD-SRC-2 recruitment, biochemical; in the data active = activation above about 22%
PPARg SRC3 recr – agonists of human PPARgamma SRC-3 coactivator recruitment | P37231 | biochemical PPARgamma/SRC-3 coactivator recruitment assay | activation, % at 8 µM | actives 0.26% (n = 200,000) | AID 731; in the data active = activation above about 23%
SRC1 TRFRET art – flags TR-FRET format artefacts in PPARgamma SRC-1 recruitment agonist screen; TR-FRET detection artefact counter-screen, emission ratio; hits give high values; TR-FRET ratio at 8 µM; actives 0.34% (n = 99,000); in the data active = TR-FRET ratio above about 2300
SRC2 TRFRET art – flags TR-FRET format artefacts in PPARgamma SRC-2 recruitment agonist screen | TR-FRET artefact counter-screen; hits give high values | TR-FRET ratio at 8 µM | actives 0.4% (n = 200,000)
PPARg SRC2 conf – human PPARgamma SRC-2 recruitment agonism, confirmation. biochemical SRC-2 recruitment by PPARgamma. actives 52% (n = 790). AID 1297. shares compounds with PPARg SRC3 recr. activation, % at 8 µM; in the data active = activation above about 22%
PPARg SRC1 conf – confirmation of agonists of SRC-1 recruitment by human PPARgamma; actives 43% (n = 790); activation, % at 8 µM; PPARgamma–SRC-1 coactivator recruitment biochemical assay; shares compounds with PPARg SRC3 recr; in the data active = activation above about 20%
PPARg SRC3 ag – human PPARgamma SRC-3 recruitment agonism, confirmation; actives 29% (n = 790); biochemical PPARgamma-SRC-3 coactivator recruitment, agonist mode; AID 1301; shares compounds with PPARg SRC3 recr; activation, % at 8 µM; in the data active = activation above about 24%
Hits are given with their value. Cut-off read from the data, not from the text of the source, unless noted: active = TR-FRET ratio above about 2000; inactive = the rest.

For Cc1cc(SC(C)C(=O)O)nc2ccccc12 (stereo not drawn) the results were SRC3 TRFRET art inactive, PPARg SRC-1 ag inactive, PPARg SRC2 recr inactive, PPARg SRC3 recr inactive, SRC1 TRFRET art inactive and SRC2 TRFRET art inactive.
`Cc1onc(-c2ccccc2Cl)c1C(=O)Nc1nnc(-c2ccc(Cl)cc2Cl)s1` gave PPARg SRC-1 ag 23, PPARg SRC2 recr inactive, PPARg SRC3 recr inactive, SRC2 TRFRET art inactive, PPARg SRC2 conf 31, PPARg SRC1 conf 23 and PPARg SRC3 ag inactive.
Screening CN(Cc1ccccc1)C(=O)c1nn2cccnc2c1Cl returned SRC3 TRFRET art inactive, PPARg SRC-1 ag inactive, PPARg SRC2 recr inactive, PPARg SRC3 recr inactive, SRC1 TRFRET art inactive and SRC2 TRFRET art inactive.
c1ccc(-c2nnsc2-c2nc3ccccc3[nH]2)cc1 was read as SRC3 TRFRET art inactive, PPARg SRC-1 ag 21, PPARg SRC2 recr inactive, PPARg SRC3 recr inactive, SRC1 TRFRET art inactive, SRC2 TRFRET art inactive, PPARg SRC2 conf 40, PPARg SRC1 conf 34 and PPARg SRC3 ag inactive.
Screening Cc1onc(-c2c(F)cccc2Cl)c1C(=O)Nc1nnc(-c2ccccc2)s1 returned PPARg SRC-1 ag inactive, PPARg SRC2 recr inactive, PPARg SRC3 recr 26, SRC2 TRFRET art inactive, PPARg SRC2 conf 26, PPARg SRC1 conf 25 and PPARg SRC3 ag inactive.
For Oc1c(Br)cc(Br)cc1C=NCc1ccccc1 the results were SRC3 TRFRET art inactive, PPARg SRC-1 ag inactive, PPARg SRC2 recr inactive, PPARg SRC3 recr inactive, SRC1 TRFRET art inactive and SRC2 TRFRET art inactive.
Screening CCSc1nc2c(c(=O)[nH]c(=O)n2C)n1C returned PPARg SRC-1 ag inactive, PPARg SRC2 recr inactive, PPARg SRC3 recr inactive and SRC2 TRFRET art inactive.
`O=C(Nc1ccccc1C(=O)NCC1CCCO1)c1ccc(Cl)cc1Cl` (stereo not drawn) gave PPARg SRC-1 ag 22, PPARg SRC2 recr inactive, PPARg SRC3 recr inactive, SRC2 TRFRET art inactive, PPARg SRC2 conf inactive, PPARg SRC1 conf inactive and PPARg SRC3 ag inactive.
Screening Cc1nc2ccc(NC(=O)c3cc(S(=O)(=O)N(C)c4ccccc4)ccc3Cl)cc2s1 returned SRC3 TRFRET art inactive, PPARg SRC-1 ag inactive, PPARg SRC2 recr inactive, PPARg SRC3 recr inactive, SRC1 TRFRET art inactive and SRC2 TRFRET art inactive.
Screening N#Cc1ccccc1Sc1ccccc1C(=O)OCC(N)=O returned SRC3 TRFRET art inactive, PPARg SRC-1 ag inactive, PPARg SRC2 recr inactive, PPARg SRC3 recr inactive, SRC1 TRFRET art inactive and SRC2 TRFRET art inactive.
Screening c1ccc(COc2ccc(CNn3cnnc3)cc2)cc1 returned PPARg SRC-1 ag inactive, PPARg SRC2 recr inactive, PPARg SRC3 recr inactive and SRC2 TRFRET art inactive.
For O=c1c2cn[nH]c2[nH]c(=S)n1-c1cccc2ccccc12 the results were SRC3 TRFRET art 2082, PPARg SRC-1 ag inactive, PPARg SRC2 recr 24.3, PPARg SRC3 recr inactive, SRC1 TRFRET art 2560, SRC2 TRFRET art 2219, PPARg SRC2 conf 23.7, PPARg SRC1 conf inactive and PPARg SRC3 ag inactive.
`CCn1c(SCC(=O)OC)nnc1-c1ccncc1` gave PPARg SRC-1 ag inactive, PPARg SRC2 recr inactive, PPARg SRC3 recr inactive and SRC2 TRFRET art inactive.
Screening COC(=O)c1[nH]c2cc(OC)ccc2c1N returned PPARg SRC-1 ag inactive, PPARg SRC2 recr inactive, PPARg SRC3 recr 27.5, SRC2 TRFRET art inactive, PPARg SRC2 conf inactive, PPARg SRC1 conf inactive and PPARg SRC3 ag inactive.
Screening COc1ccc(-c2cn3c(C)c(C(=O)Nc4ccncc4)sc3n2)cc1 returned PPARg SRC-1 ag inactive, PPARg SRC2 recr inactive, PPARg SRC3 recr inactive and SRC2 TRFRET art inactive.
`COc1ccc(-c2nc(SCC(=O)NC3CCCC3)c(-c3ccc(OC)cc3)[nH]2)cc1` gave SRC3 TRFRET art inactive, PPARg SRC-1 ag inactive, PPARg SRC2 recr 24.0, PPARg SRC3 recr inactive, SRC1 TRFRET art inactive, SRC2 TRFRET art inactive, PPARg SRC2 conf inactive, PPARg SRC1 conf inactive and PPARg SRC3 ag inactive.
`CNC(=O)NC(=O)CSc1nc(-c2cccs2)c(C#N)c(=O)[nH]1` gave SRC3 TRFRET art 2978, PPARg SRC-1 ag 41, PPARg SRC2 recr 56, PPARg SRC3 recr 31, SRC1 TRFRET art 3256, SRC2 TRFRET art 3062, PPARg SRC2 conf 43, PPARg SRC1 conf 29 and PPARg SRC3 ag 30.
For O=c1c(-c2nn[nH]n2)coc2ccc(Cl)cc12 the results were SRC3 TRFRET art inactive, PPARg SRC-1 ag inactive, PPARg SRC2 recr inactive, PPARg SRC3 recr inactive, SRC1 TRFRET art inactive and SRC2 TRFRET art inactive.
`CCCN1C=CC(=C/C=C(\C#N)C(=O)OCC)C=C1` gave PPARg SRC-1 ag inactive, PPARg SRC2 recr inactive, PPARg SRC3 recr inactive and SRC2 TRFRET art inactive.
Screening C(=Nc1cccc2c(N=Cc3ccco3)cccc12)c1ccco1 returned SRC3 TRFRET art inactive, PPARg SRC-1 ag 26, PPARg SRC2 recr 22, PPARg SRC3 recr inactive, SRC1 TRFRET art inactive, SRC2 TRFRET art inactive, PPARg SRC2 conf inactive, PPARg SRC1 conf inactive and PPARg SRC3 ag inactive.
Screening C=CCn1c(-c2csc(-c3ccc(OC)c(OC)c3)n2)n[nH]c1=S returned SRC3 TRFRET art inactive, PPARg SRC-1 ag inactive, PPARg SRC2 recr 23.0, PPARg SRC3 recr inactive, SRC1 TRFRET art inactive, SRC2 TRFRET art 2116, PPARg SRC2 conf inactive, PPARg SRC1 conf inactive and PPARg SRC3 ag inactive.
`CC(C)C1Cc2c(C#N)c(N)sc(=S)c2CO1` (stereo not drawn) gave PPARg SRC-1 ag 33, PPARg SRC2 recr 39, PPARg SRC3 recr 47, SRC2 TRFRET art 2315, PPARg SRC2 conf inactive, PPARg SRC1 conf inactive and PPARg SRC3 ag inactive.
`O=C(CSc1c2c(nc3ccccc13)CCC2)N1CCCC1` gave SRC3 TRFRET art inactive, PPARg SRC-1 ag inactive, PPARg SRC2 recr inactive, PPARg SRC3 recr inactive, SRC1 TRFRET art inactive and SRC2 TRFRET art inactive.
For O=C(O)Cc1cc(C(=O)Nc2ccc(Br)cc2)sc1-c1ccccc1 the results were SRC3 TRFRET art 2260, PPARg SRC-1 ag 33, PPARg SRC2 recr 22, PPARg SRC3 recr inactive, SRC1 TRFRET art 2611, SRC2 TRFRET art 2211, PPARg SRC2 conf inactive, PPARg SRC1 conf inactive and PPARg SRC3 ag inactive.
`Cc1c(C(=O)Nc2ccccc2[N+](=O)[O-])csc1-c1ccccc1` gave SRC3 TRFRET art inactive, PPARg SRC-1 ag inactive, PPARg SRC2 recr inactive, PPARg SRC3 recr inactive, SRC1 TRFRET art inactive and SRC2 TRFRET art inactive.
`c1ccc2c(c1)Cc1cc(CN3CCOCC3)ccc1-2` gave PPARg SRC-1 ag inactive, PPARg SRC2 recr inactive, PPARg SRC3 recr inactive and SRC2 TRFRET art inactive.
